Experimental data from PubChem BioAssay AID1159580 (chemical genetic matrix, 2015).
Values joined by “and” are separate entries in the source; they are usually repeats but may differ in a detail not shown here. Identical values can stand only once. Hit rate of the full screen: of about 5,500 compounds, about 2,000 (36%) were called active. Not shown: some 18% with an inconclusive outcome. Cut-off read from the data, not from the text of the source: active = normalized growth mostly below about 0.91 (no sharp cut-off); inconclusive = no clear call, values can overlap the other calls; inactive = mostly above about 0.92. Some of the results follow.

Assay: chemical genetic growth profiling, strain panel (AID 1159580);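 note: tested at 20 µM; growth read once vehicle control cultures reached saturation at 30 °C; 1 = growth at the plate median or of vehicle wells; lower values mean less growth of the strain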
Conditions: growth OD

Measured: normalized growth

CN(C)C(=O)C(CCN1CCC(O)(c2ccc(Cl)cc2)CC1)(c1ccccc1)c1ccccc1
inactive: S. cerevisiae deletion strains, locus YJR075W, strain HOC1, stronger effect = lower value 1.01 and 0.984 | S. cerevisiae deletion strains, locus YKL009W, strain mrt4, stronger effect = lower value 1.01 | S. cerevisiae deletion strains, locus YKL068W, stronger effect = lower value 1 | S. cerevisiae deletion strains, locus YKL085W, strain MDH1 (second series), stronger effect = lower value 1.01 | S. cerevisiae deletion strains, locus YKL085W, strain MDH1, stronger effect = lower value 1.01 | S. cerevisiae deletion strains, locus YKL160W, strain elf1, stronger effect = lower value 0.973 | S. cerevisiae deletion strains, locus YKL190W, strain CNB1, stronger effect = lower value 0.997 | S. cerevisiae deletion strains, locus YKR001C, strain vps1, stronger effect = lower value 1.01 | S. cerevisiae deletion strains, locus YKR026C, strain gcn3, stronger effect = lower value 0.997 | S. cerevisiae deletion strains, locus YKR091W, strain srl3, stronger effect = lower value 0.991 | S. cerevisiae deletion strains, locus YLL001W, strain dnm1, stronger effect = lower value 0.971 | S. cerevisiae deletion strains, locus YLL026W, stronger effect = lower value 0.987 | S. cerevisiae deletion strains, locus YLL041C, strain sdh2, stronger effect = lower value 1 | S. cerevisiae deletion strains, locus YLR027C, strain aat2, stronger effect = lower value 0.976 | S. cerevisiae deletion strains, locus YLR039C, strain RIC1, stronger effect = lower value 1.05 | S. cerevisiae deletion strains, locus YLR058C, strain SHM2, stronger effect = lower value 1 | S. cerevisiae deletion strains, locus YLR102C, strain apc9, stronger effect = lower value 1.01 | S. cerevisiae deletion strains, locus YLR113W, strain HOG1, stronger effect = lower value 0.988 | S. cerevisiae deletion strains, locus YLR221C, strain rsa3, stronger effect = lower value 1 | S. cerevisiae deletion strains, locus YLR258W, strain gsy2, stronger effect = lower value 0.995 | S. cerevisiae deletion strains, locus YLR262C, strain YPT6 (second series), stronger effect = lower value 1.03 | S. cerevisiae deletion strains, locus YLR262C, strain YPT6, stronger effect = lower value 0.991 | S. cerevisiae deletion strains, locus YLR268W, strain sec22, stronger effect = lower value 1.04 | S. cerevisiae deletion strains, locus YLR320W, strain mms22, stronger effect = lower value 0.932 | S. cerevisiae deletion strains, locus YLR330W, strain CHS5, stronger effect = lower value 0.993 | S. cerevisiae deletion strains, locus YLR342W, strain FKS1 (second series), stronger effect = lower value 0.946 | S. cerevisiae deletion strains, locus YLR342W, strain FKS1, stronger effect = lower value 0.955 | S. cerevisiae deletion strains, locus YLR357W, strain rsc2, stronger effect = lower value 0.994 | S. cerevisiae deletion strains, locus YLR370C, strain arc18, stronger effect = lower value 1 | S. cerevisiae deletion strains, locus YLR371W, strain rom2, stronger effect = lower value 1.01 | S. cerevisiae deletion strains, locus YLR384C, strain iki3, stronger effect = lower value 0.996 | S. cerevisiae deletion strains, locus YLR418C, strain cdc73, stronger effect = lower value 0.979 | S. cerevisiae deletion strains, locus YML016C, strain PPZ1, stronger effect = lower value 0.998 | S. cerevisiae deletion strains, locus YML032C, strain rad52, stronger effect = lower value 1.01 | S. cerevisiae deletion strains, locus YML120C, strain ndi1, stronger effect = lower value 0.993 | S. cerevisiae deletion strains, locus YML124C, strain tub3, stronger effect = lower value 1.01 | S. cerevisiae deletion strains, locus YMR058W, strain fet3, stronger effect = lower value 0.996 | S. cerevisiae deletion strains, locus YMR078C, strain ctf18, stronger effect = lower value 1.01 | S. cerevisiae deletion strains, locus YMR125W, strain sto1, stronger effect = lower value 1.02 | S. cerevisiae deletion strains, locus YMR129W, stronger effect = lower value 1 | S. cerevisiae deletion strains, locus YMR205C, strain PFK2, stronger effect = lower value 0.969 | S. cerevisiae deletion strains, locus YMR223W, strain ubp8, stronger effect = lower value 0.992 | S. cerevisiae deletion strains, locus YMR231W, strain pep5, stronger effect = lower value 0.985 | S. cerevisiae deletion strains, locus YMR263W, strain SAP30, stronger effect = lower value 1.01 and 0.992 | S. cerevisiae deletion strains, locus YMR307W, strain GAS1, stronger effect = lower value 0.941 and 0.992 | S. cerevisiae deletion strains, locus YNL067W, strain RPL9B, stronger effect = lower value 1.01 | S. cerevisiae deletion strains, locus YNL071W, strain lat1, stronger effect = lower value 0.975 | S. cerevisiae deletion strains, locus YNL128W, strain TEP1, stronger effect = lower value 1.01 | S. cerevisiae deletion strains, locus YNL153C, strain GIM3, stronger effect = lower value 1.01 | S. cerevisiae deletion strains, locus YNL175C, strain NOP13, stronger effect = lower value 1 | S. cerevisiae deletion strains, locus YNL183C, strain NPR1, stronger effect = lower value 0.939 | S. cerevisiae deletion strains, locus YNL197C, strain WHI3, stronger effect = lower value 0.987 | S. cerevisiae deletion strains, locus YNL209W, strain ssb2, stronger effect = lower value 1.01 | S. cerevisiae deletion strains, locus YNL224C, strain SQS1, stronger effect = lower value 1.04 | S. cerevisiae deletion strains, locus YNL233W, strain BNI4, stronger effect = lower value 1 | S. cerevisiae deletion strains, locus YNL248C, strain rpa49, stronger effect = lower value 0.988 | S. cerevisiae deletion strains, locus YNL250W, strain rad50, stronger effect = lower value 1.02 | S. cerevisiae deletion strains, locus YNL271C, strain bni1, stronger effect = lower value 1.02 | S. cerevisiae deletion strains, locus YNL298W, strain CLA4, stronger effect = lower value 1 | S. cerevisiae deletion strains, locus YNL307C, strain MCK1, stronger effect = lower value 0.994 | S. cerevisiae deletion strains, locus YNL322C, strain KRE1 (second series), stronger effect = lower value 0.993 | S. cerevisiae deletion strains, locus YNL322C, strain KRE1, stronger effect = lower value 1.01 | S. cerevisiae deletion strains, locus YNR049C, strain mso1, stronger effect = lower value 1 | S. cerevisiae deletion strains, locus YNR052C, strain pop2, stronger effect = lower value 1 | S. cerevisiae deletion strains, locus YOL006C, strain TOP1, stronger effect = lower value 1.01 | S. cerevisiae deletion strains, locus YOL012C, strain htz1 1.2 | S. cerevisiae deletion strains, locus YOL147C, strain pex11, stronger effect = lower value 1.01 | S. cerevisiae deletion strains, locus YOR001W, strain rrp6, stronger effect = lower value 0.982 | S. cerevisiae deletion strains, locus YOR061W, strain CKA2, stronger effect = lower value 0.995 | S. cerevisiae deletion strains, locus YOR069W, strain VPS5, stronger effect = lower value 1 | S. cerevisiae deletion strains, locus YOR070C, strain gyp1, stronger effect = lower value 0.996 | S. cerevisiae deletion strains, locus YOR080W, strain dia2, stronger effect = lower value 0.981 | S. cerevisiae deletion strains, locus YOR083W, strain WHI5 (second series), stronger effect = lower value 1.07 | S. cerevisiae deletion strains, locus YOR083W, strain WHI5, stronger effect = lower value 0.954 | S. cerevisiae deletion strains, locus YOR106W, strain vam3, stronger effect = lower value 1 | S. cerevisiae deletion strains, locus YOR136W, strain idh2, stronger effect = lower value 1 | S. cerevisiae deletion strains, locus YOR144C, strain elg1, stronger effect = lower value 1.01 | S. cerevisiae deletion strains, locus YOR184W, strain ser1, stronger effect = lower value 1.02 | S. cerevisiae deletion strains, locus YOR231W, strain MKK1, stronger effect = lower value 0.997 | S. cerevisiae deletion strains, locus YOR265W, strain rbl2, stronger effect = lower value 1 | S. cerevisiae deletion strains, locus YOR270C, strain vph1, stronger effect = lower value 0.996 | S. cerevisiae deletion strains, locus YOR290C, strain snf2, stronger effect = lower value 0.973 | S. cerevisiae deletion strains, locus YOR316C, strain cot1, stronger effect = lower value 1.01 | S. cerevisiae deletion strains, locus YPL051W, strain arl3, stronger effect = lower value 0.99 | S. cerevisiae deletion strains, locus YPL055C, strain LGE1, stronger effect = lower value 0.999 | S. cerevisiae deletion strains, locus YPL078C, strain atp4, stronger effect = lower value 0.971 | S. cerevisiae deletion strains, locus YPL106C, strain sse1, stronger effect = lower value 0.952 | S. cerevisiae deletion strains, locus YPL240C, strain hsp82, stronger effect = lower value 0.992 | S. cerevisiae deletion strains, locus YPL241C, strain CIN2, stronger effect = lower value 0.992 and 1 | S. cerevisiae deletion strains, locus YPL256C, strain CLN2, stronger effect = lower value 0.973 | S. cerevisiae deletion strains, locus YPR119W, strain clb2, stronger effect = lower value 1.01 | S. cerevisiae deletion strains, locus YPR141C, strain kar3, stronger effect = lower value 1.02 | S. cerevisiae deletion strains, locus YPR163C, strain tif3, stronger effect = lower value 1.03 | S. cerevisiae deletion strains, locus YPR167C, strain met16, stronger effect = lower value 1.01 | S. cerevisiae deletion strains, strain wtn01, stronger effect = lower value 1.02 | S. cerevisiae strains, strain wild type, stronger effect = lower value 0.993
